Measured values: the supplement of paper PMC11732987, “Enantioselective OTUD7B fragment discovery through chemoproteomics screening and high-throughput optimisation” (Communications Chemistry, 2025)

Tests used:
Assay in all cases: log2 ratio of Biotin-Ahx-Ub-VS probe labelling (fragment/DMSO); higher = less target engagement (more negative = stronger competition), active = hit call of the paper (q ≤ 0.05, log2 ratio ≤ -1)
Settings in all cases: compound concentration: 200 uM; treatment time: 3 h
[1] = molecular target: USP34 (UniProt Q70CQ2)
Outline: (§1)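 Fragment (200 µM) or vehicle was incubated for 3 h with triplicate HEK293T lysate samples of 495 µg, which were then treated with Biotin-Ahx-Ub-VS at 0.5 µM final for 1 h. Labelled DUBs were enriched on NeutrAvidin, digested with LysC and trypsin, and analysed by diaPASEF LC-MS/MS. Values are average log2 fragment/vehicle ratios from an unpaired t-test on global-median-normalised Spectronaut label-free quantities, using proteins with ≥2 unique peptides.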

[2] = molecular target: T1, USP36 (UniProt Q9P275)
T1 sequence (whole entry): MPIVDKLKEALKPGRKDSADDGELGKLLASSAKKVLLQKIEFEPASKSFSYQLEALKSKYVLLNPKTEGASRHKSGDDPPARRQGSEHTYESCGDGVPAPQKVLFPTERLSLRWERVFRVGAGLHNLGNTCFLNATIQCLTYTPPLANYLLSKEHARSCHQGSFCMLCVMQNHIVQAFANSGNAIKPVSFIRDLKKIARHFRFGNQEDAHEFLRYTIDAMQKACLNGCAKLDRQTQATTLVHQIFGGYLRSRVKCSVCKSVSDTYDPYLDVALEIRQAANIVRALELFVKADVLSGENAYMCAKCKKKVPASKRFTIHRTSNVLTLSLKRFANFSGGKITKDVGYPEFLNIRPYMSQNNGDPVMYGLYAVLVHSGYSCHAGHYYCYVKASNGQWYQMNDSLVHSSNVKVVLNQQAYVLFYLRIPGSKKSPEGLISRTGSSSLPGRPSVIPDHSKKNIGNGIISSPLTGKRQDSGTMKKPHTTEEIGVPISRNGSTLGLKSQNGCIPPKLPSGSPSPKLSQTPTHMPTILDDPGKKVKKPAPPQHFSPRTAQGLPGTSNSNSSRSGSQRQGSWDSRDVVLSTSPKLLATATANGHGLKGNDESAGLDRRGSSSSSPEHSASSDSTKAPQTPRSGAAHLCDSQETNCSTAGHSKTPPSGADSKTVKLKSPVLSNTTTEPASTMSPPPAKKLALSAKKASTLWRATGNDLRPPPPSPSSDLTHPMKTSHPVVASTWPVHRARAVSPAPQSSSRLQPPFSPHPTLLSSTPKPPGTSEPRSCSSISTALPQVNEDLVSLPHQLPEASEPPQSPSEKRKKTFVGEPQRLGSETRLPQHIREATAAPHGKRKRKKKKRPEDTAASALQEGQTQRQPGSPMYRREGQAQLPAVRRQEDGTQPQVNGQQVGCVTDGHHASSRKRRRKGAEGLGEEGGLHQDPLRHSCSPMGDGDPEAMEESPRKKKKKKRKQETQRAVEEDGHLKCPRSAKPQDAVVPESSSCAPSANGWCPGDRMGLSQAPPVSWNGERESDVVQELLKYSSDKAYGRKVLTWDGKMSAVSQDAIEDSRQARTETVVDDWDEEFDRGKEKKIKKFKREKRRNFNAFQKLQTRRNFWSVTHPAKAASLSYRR
Outline: as §1

[3] = molecular target: T2, USP38 (UniProt Q8NB14)
T2 sequence (whole entry): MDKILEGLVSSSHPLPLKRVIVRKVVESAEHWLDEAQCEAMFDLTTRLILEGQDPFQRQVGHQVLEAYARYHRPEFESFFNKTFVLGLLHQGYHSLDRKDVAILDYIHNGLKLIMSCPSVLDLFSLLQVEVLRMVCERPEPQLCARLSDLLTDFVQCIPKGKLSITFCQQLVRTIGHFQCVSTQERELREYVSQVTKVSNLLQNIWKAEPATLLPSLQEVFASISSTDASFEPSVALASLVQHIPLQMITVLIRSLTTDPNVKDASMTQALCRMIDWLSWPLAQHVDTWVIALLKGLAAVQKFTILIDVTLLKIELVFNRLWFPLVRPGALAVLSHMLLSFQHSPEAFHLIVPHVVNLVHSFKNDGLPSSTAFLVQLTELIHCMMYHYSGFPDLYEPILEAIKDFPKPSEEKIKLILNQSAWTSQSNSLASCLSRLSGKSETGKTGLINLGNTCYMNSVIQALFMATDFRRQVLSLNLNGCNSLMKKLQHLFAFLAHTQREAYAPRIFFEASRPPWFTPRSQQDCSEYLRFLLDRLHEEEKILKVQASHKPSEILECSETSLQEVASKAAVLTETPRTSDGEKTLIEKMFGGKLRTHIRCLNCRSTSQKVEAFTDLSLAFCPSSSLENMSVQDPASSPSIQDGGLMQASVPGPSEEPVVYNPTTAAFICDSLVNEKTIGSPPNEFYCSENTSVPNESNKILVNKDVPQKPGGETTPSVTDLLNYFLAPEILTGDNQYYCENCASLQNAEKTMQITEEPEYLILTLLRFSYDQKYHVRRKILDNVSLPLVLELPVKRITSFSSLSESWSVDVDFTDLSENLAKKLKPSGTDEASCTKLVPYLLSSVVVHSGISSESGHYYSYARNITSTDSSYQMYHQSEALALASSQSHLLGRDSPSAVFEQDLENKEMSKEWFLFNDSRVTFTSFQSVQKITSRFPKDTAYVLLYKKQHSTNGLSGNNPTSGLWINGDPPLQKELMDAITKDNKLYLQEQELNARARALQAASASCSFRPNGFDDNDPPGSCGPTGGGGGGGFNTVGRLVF
Outline: as §1

[4] = molecular target: T3, USP39 (UniProt Q53GS9)
T3 sequence (whole entry): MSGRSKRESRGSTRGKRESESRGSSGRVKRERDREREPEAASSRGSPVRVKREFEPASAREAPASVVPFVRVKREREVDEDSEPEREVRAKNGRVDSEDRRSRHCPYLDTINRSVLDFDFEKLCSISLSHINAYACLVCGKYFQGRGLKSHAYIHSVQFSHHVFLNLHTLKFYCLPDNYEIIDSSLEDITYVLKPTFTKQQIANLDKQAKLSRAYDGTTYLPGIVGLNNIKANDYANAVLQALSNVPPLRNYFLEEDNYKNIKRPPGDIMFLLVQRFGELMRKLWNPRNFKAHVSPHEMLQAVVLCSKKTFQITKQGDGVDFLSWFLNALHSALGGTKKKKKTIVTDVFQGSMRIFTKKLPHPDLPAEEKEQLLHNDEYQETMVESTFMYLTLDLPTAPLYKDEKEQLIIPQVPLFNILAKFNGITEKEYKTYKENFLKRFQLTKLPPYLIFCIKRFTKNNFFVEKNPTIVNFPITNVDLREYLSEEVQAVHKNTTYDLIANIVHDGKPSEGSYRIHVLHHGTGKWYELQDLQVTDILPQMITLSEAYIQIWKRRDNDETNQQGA
Outline: as §1

[5] = molecular target: T4, USP4 (UniProt Q13107)
T4 sequence (whole entry): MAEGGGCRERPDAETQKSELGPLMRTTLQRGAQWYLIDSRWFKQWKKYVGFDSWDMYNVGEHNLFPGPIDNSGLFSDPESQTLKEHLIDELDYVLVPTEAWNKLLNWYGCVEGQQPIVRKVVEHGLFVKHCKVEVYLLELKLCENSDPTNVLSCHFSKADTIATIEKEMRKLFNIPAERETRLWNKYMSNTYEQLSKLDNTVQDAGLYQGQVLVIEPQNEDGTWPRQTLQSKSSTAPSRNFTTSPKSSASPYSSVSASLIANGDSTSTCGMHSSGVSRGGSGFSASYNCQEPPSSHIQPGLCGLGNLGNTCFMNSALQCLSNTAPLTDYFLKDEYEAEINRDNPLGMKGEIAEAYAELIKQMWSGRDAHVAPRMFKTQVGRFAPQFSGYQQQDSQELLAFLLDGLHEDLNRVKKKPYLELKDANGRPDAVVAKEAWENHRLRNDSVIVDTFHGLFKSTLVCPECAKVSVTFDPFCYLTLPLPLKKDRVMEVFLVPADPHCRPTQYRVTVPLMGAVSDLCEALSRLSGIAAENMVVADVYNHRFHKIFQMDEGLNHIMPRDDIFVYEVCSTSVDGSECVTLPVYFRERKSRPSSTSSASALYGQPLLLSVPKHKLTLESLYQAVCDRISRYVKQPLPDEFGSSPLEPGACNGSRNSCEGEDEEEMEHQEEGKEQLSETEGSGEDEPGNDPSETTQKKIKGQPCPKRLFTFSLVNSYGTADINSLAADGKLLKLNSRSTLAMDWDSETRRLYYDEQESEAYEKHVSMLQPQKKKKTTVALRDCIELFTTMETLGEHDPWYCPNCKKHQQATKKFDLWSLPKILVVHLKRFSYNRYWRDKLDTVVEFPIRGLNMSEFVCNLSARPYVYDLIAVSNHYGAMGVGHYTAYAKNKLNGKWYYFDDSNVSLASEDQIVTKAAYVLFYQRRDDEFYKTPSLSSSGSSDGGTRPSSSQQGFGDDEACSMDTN
Outline: as §1

Measured: log2 ratio of Biotin-Ahx-Ub-VS probe labelling

Sequence of USP34 (Q70CQ2 whole entry, the tested form may be a part): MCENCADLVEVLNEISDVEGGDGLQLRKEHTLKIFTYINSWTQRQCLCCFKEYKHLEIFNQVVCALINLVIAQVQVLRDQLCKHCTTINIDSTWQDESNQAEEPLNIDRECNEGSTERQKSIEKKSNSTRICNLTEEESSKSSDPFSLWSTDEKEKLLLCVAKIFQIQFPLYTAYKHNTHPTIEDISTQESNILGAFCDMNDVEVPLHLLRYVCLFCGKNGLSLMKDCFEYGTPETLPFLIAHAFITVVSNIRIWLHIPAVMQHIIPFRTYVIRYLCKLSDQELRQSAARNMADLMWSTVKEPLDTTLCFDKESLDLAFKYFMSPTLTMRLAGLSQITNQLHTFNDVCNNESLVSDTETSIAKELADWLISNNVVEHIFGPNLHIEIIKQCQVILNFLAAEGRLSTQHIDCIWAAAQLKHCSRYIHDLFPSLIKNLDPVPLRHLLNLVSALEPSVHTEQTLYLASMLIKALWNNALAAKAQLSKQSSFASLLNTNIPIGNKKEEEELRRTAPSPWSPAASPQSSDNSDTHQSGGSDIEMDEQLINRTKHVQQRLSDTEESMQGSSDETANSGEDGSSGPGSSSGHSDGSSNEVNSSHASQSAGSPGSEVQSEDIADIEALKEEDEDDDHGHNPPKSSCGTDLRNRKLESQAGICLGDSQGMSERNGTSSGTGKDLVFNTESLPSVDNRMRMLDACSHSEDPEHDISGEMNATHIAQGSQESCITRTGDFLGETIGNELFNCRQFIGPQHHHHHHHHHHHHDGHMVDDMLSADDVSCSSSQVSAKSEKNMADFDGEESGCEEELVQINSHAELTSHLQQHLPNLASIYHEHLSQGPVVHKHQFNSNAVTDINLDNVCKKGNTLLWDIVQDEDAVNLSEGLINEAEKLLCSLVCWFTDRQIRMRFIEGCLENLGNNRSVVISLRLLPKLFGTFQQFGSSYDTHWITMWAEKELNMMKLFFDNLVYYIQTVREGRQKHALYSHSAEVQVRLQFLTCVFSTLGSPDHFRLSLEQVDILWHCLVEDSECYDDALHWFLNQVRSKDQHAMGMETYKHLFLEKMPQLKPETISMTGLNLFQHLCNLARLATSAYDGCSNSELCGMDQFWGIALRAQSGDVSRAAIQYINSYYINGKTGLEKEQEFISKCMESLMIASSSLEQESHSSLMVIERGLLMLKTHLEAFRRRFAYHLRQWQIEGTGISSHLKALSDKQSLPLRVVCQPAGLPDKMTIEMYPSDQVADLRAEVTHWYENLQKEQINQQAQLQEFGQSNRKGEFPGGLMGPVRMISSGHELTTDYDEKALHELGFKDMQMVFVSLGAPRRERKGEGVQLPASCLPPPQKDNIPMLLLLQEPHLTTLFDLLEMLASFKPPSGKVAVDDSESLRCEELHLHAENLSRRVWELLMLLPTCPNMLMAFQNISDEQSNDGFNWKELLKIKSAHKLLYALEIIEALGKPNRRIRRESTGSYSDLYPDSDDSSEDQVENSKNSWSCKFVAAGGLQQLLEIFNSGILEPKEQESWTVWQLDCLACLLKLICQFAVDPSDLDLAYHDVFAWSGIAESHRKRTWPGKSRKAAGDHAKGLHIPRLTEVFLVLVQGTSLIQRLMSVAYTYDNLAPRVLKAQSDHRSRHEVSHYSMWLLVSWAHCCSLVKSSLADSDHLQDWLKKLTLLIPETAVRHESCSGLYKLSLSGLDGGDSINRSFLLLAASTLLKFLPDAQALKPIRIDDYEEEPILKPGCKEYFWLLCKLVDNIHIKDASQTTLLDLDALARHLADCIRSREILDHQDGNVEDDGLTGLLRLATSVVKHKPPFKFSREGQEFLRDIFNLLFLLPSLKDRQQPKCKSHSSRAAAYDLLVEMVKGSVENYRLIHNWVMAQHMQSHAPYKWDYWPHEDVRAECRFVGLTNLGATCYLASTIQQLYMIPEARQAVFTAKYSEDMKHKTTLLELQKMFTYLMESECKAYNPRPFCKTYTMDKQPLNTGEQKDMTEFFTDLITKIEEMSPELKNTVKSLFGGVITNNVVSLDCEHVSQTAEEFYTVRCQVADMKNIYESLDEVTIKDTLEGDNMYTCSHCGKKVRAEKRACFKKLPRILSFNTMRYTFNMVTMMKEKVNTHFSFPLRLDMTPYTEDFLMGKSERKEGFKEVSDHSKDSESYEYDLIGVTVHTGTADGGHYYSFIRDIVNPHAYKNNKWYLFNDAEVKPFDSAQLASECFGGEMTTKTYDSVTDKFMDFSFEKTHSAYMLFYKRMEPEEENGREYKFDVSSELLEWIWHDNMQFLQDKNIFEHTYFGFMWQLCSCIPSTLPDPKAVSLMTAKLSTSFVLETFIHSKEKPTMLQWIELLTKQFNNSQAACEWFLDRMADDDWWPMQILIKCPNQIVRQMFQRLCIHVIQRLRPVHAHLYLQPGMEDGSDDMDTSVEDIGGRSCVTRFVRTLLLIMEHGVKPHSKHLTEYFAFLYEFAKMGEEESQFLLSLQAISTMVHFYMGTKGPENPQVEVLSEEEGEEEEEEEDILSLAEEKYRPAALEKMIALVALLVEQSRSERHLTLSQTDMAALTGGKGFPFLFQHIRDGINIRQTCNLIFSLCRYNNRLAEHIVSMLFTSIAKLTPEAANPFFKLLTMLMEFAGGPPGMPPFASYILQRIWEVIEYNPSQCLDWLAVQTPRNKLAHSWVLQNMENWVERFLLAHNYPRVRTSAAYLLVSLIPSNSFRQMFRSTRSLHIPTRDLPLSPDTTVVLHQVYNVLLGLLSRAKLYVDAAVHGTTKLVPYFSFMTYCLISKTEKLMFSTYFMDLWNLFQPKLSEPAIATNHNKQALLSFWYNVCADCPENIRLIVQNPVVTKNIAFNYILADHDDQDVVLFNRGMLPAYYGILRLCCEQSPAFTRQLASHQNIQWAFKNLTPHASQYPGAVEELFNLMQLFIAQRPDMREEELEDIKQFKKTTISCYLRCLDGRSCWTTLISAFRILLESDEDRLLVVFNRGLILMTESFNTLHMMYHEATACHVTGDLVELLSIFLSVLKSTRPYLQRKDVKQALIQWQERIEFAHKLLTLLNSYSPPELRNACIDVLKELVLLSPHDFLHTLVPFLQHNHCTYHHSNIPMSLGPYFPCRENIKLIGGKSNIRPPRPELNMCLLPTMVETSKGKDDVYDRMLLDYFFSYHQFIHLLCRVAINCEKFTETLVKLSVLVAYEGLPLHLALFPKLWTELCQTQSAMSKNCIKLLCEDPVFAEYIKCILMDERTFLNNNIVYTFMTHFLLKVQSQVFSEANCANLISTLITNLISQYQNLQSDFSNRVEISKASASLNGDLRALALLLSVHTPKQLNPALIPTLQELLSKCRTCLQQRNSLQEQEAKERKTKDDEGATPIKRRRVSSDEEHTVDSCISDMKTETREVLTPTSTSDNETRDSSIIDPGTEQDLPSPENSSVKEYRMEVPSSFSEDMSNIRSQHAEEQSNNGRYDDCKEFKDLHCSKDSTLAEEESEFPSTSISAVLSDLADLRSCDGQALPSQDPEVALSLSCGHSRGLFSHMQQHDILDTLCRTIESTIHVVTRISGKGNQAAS

Cc1noc(C)c1CNC(=O)CCl
inactive: [1] -0.584 | [2] -0.32 | [3] -0.547 | [4] 0.303 | [5] -0.608
